The source of these data is PubChem BioAssay (NCI).

Common to all, as to test: NCI-60 one-dose screen, 48 h (100 = growth as untreated, 0 = no growth, -100 = all killed)
Experiment [1] deals with SK-MEL-2 melanoma. The note with it: 10 µM.
The test system of experiment [2] is EKVX NSCLC. Particulars: 10 µM unless noted.
The test system of experiment [3] is SN12C renal. The note with it: 10 µM unless noted.
Experiment [4] concerns UO-31 renal. Particulars: 10 µM unless noted.
Experiment [5] relates to TK-10 renal. The note with it: 10 µM unless noted.
For experiment [6], the system named is ACHN renal. Particulars: 10 µM unless noted.
Experiment [7] relates to A498 renal. The note with it: 10 µM unless noted.
Experiment [8] relates to CCRF-CEM leukemia. The note with it: 10 µM unless noted.
Experiment [9] relates to MOLT-4 leukemia. Particulars: 10 µM unless noted.
Experiment [10] has as its system SR leukemia. Particulars: 10 µM unless noted.
In experiment [11] the test system is RPMI-8226 leukemia. Particulars: 10 µM unless noted.
In experiment [12] the test system is OVCAR-8 ovarian. Particulars: 10 µM unless noted.
Experiment [13] concerns OVCAR-5 ovarian. Particulars: 10 µM unless noted.
In experiment [14] the test system is OVCAR-4 ovarian. Particulars: 10 µM unless noted.
Experiment [15] concerns SK-OV-3 ovarian. The note with it: 10 µM unless noted.
The subject of experiment [16] is IGROV1 ovarian. The note with it: 10 µM unless noted.
The test system of experiment [17] is OVCAR-3 ovarian. Particulars: 10 µM unless noted.
For experiment [18], the system named is HS 578T breast. The note with it: 10 µM.
For experiment [19], the system named is NCI/ADR-RES ovarian. Particulars: 10 µM unless noted.
For experiment [20], the system named is CAKI-1 renal. Particulars: 10 µM unless noted.

Molecules are shown by their SMILES. About 83,000 compounds went through this panel and 20% of them were active in at least one assay; those are over-represented in the sample as a whole.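 Interpretation: 100, growth as untreated; towards 0, rising growth inhibition; 0, no net growth; 0 to -100, cell death. Compounds scoring below 10 were considered active.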 A number with no mark means an inactive call. Active and inactive are the calls of the source.

For the compound `COc1cc(-c2nc(C(=O)NCC(=O)O)nn2-c2ccc(Cl)cc2)cc(OC)c1OC`, the growth in [1] was 120%; in experiment [2], 91.7%; in [3], 101%; in [4], 90.5%; in experiment [5] it was 117%; in experiment [6], 112%. For the same compound, the growth in [7] was 107%; in [8], 84.2%; in experiment [9], 100%; in [10] it was 106%; in experiment [11] it was 99%; in [12], 102%. Further, the growth in experiment [13] was 105%; in [14], 105%; in experiment [15], 98.7%; in experiment [16], 105%; in experiment [17] it was 107%; in [18] it was 106%. Also, the growth in experiment [19] was 105%.

Regarding `COC(=O)[C@]12CC[C@@H](C)[C@H](C)[C@@H]1C1=CC[C@@H]3[C@@]4(C)C[C@@H](OC(=O)/C=C/c5ccccc5)[C@H](O)[C@@](C)(CO)[C@@H]4[C@H](O)C[C@@]3(C)[C@]1(C)CC2`, the growth in experiment [1] was 47.8%; in experiment [2], 33.8%; in [3], -83.2% (active); in [4], 19.6%; in [5], 18.1%; in [6] it was 3.47% (active). Also, the growth is 15.6% in experiment [20]; 18.8% in experiment [8]; 0.848% (active) in [9]; -18.4% (active) in [10]; 9.79% (active) in experiment [11]; 14.6% in experiment [12]. Besides, the growth in experiment [13] is -27.6% (active); in experiment [14], 23.3%; in experiment [15], 41.9%; in [16], 31.2%; in experiment [17], -37.1% (active); in [18], -0.549% (active). Further, the growth in experiment [19] was 7.34% (active).

Regarding `COc1ccc(OC)c(NC2=C(SCCc3ccccc3)C(=O)c3ccccc3C2=O)c1`, the growth was 73.2% in [1]; 77.3% in [2]; 91.2% in experiment [3]; 61.6% in experiment [4]; 110% in experiment [5]; 77.2% in experiment [6]. The growth in [20] was 63.7%; in experiment [8], 122%; in [9], 80.4%; in experiment [10] it was 70.7%; in experiment [11], 74%; in experiment [12] it was 94.5%. The growth in [13] is 99.3%; in experiment [14], 58.4%; in [15], 88.5%; in [16], 75.7%; in experiment [17], 83.4%; in experiment [18] it was 70.8%. Further, the growth in experiment [19] was 76.5%.

With `O=C(Nc1ccc(N=Nc2ccccc2)cc1)c1cccc2ccccc12`, the growth in experiment [1] was 56.4%; in [2] it was 71.5%; in [3] it was 78.8%; in experiment [4], 68.3%; in experiment [5] it was 76.2%; in experiment [6] it was 77.5%. The growth in experiment [20] was 70.8%; in [8] it was 49.8%; in experiment [9], 37.2%; in experiment [10], 23.3%; in [11] it was 66.1%; in experiment [12] it was 78.7%. The growth was 92.5% in experiment [13]; 75.8% in experiment [14]; 64.5% in experiment [15]; 80.4% in experiment [16]; 37.1% in experiment [17]; 72.6% in experiment [18]. In addition, the growth in experiment [19] is 49.3%.

`CCCCN1CCCC[C@@H]1C(=O)N[C@H](C(=O)N(C)[C@H](CCc1nc(C(=O)N[C@@H](Cc2ccccc2)C[C@H](C)C(=O)OC)cs1)C(C)C)C(C)C`: the growth in [1] was 68.1%; in [2], 65.8%; in experiment [3], 82.2%; in [4], 52.3%; in experiment [5], 102%; in experiment [6], 59.7%. In addition, the growth in experiment [7] was 61.2%; in experiment [8] it was 38.8%; in [9] it was 35.2%; in [10], 7.34% (active); in [11], 7.01% (active); in experiment [12], 82.6%. Further, the growth in experiment [13] is 95.1%; in [14], 61.3%; in [15] it was 75.4%; in [16], 50.3%; in experiment [17], 65.2%; in experiment [18] it was 90%.

On to `N#Cc1c(-c2ccc(C(F)(F)F)cc2)c(F)c(NCCC2CCC(O)C2)n2c1nc1ccccc12` (stereo unspecified), for which the growth was 101% in experiment [1]; 43.8% in experiment [2]; 49.1% in [3]; 52.6% in [4]; 83.6% in experiment [5]; 61.2% in experiment [6]. Moreover, the growth in experiment [20] was 26.6%; in [8], 17.9%; in experiment [9], 45.9%; in [10], 9.1% (active); in experiment [11] it was 49.5%; in experiment [12], 45.4%. The growth in experiment [13] is 88.7%; in experiment [14] it was 69.9%; in experiment [15], 43.2%; in experiment [16], 50.2%; in [17] it was 79.9%; in [18], 86.8%. In addition, the growth in experiment [19] was 37.9%.

As for `Cc1nn(-c2nc3ccccc3[nH]2)c2c1C(c1ccc(OCc3ccc(F)cc3)cc1)CC(=O)N2` (stereo unspecified), the growth is 30.7% in [1]; 81.7% in [2]; 55.4% in experiment [3]; 36.9% in experiment [4]; 56.1% in experiment [5]; 48.2% in experiment [6]. The growth in experiment [20] is 66.2%; in [8], 52.8%; in experiment [9], 7.48% (active); in experiment [10] it was 67.5%; in experiment [11], 76.3%; in experiment [12] it was 54%. Moreover, the growth in [13] is 98.5%; in experiment [14] it was 98.4%; in [15] it was 49.1%; in [16] it was 54.6%; in experiment [17], 51%; in experiment [18], 39%. Also, the growth in experiment [19] is 65.9%.

For `O=C1CC(c2ccc3c(c2)OCO3)c2ncn(-c3ccc(Cl)cc3)c2N1` (stereo unspecified), the growth in experiment [1] is 43.4%; in experiment [2], 68.2%; in experiment [3], 56.6%; in experiment [4] it was 61.3%; in experiment [5], 67.9%; in [6] it was 53.9%. Further, the growth in experiment [20] is 37.1%; in experiment [8], 28.2%; in [9], 32%; in [10], 24.4%; in [11], 38.7%; in experiment [12], 29.7%. Besides, the growth was 71.2% in experiment [13]; 59.3% in [14]; 37.4% in experiment [15]; 60.5% in experiment [16]; 7.91% (active) in experiment [17]; 47.5% in experiment [18]. Besides, the growth in experiment [19] is 14%.
